Results reported in PubChem BioAssay.
Active and inactive are the calls of the source.

Assays:
[1] = tested on: Plasmodium falciparum Sir2 (PF13_0152, Sir2A); assay: Plasmodium falciparum Sir2A binding compounds – biochemical, small-molecule microarray, 635 nm fluorescence, primary screen (AID 1098); settings: fluorescence 635 nm, higher = more signal;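 further: score merges spot fluorescence intensity with its signal-to-noise ratio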
[2] = probe aDKK1 binding to arrayed compounds – biochemical, biotinylated probe, 635/667 nm fluorescence, primary screen (AID 1099); settings: small-molecule microarray, higher = more signal;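 further: score merges 667nm spot fluorescence with signal to noise across triplicate slides; reference of the scale not given here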
[3] = probe aCHRDL2 binding to arrayed compounds – biochemical, biotinylated probe, 635/667 nm fluorescence, primary screen (AID 1100); settings: small-molecule microarray, higher = more signal
[4] = change in splice reporter luminescence, either direction, cell-based, HEK293, spliceosome inhibition project, primary screen (AID 1101); settings: HEK293 splicing luciferase reporter, 24 h, higher = more signal, called active from +8 up or from −8 down;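 further: HEK293 cells carrying a splicing-competent luciferase reporter gene; test concentration not given here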
[5] = biological target: Fibroblast growth factor 10 (Homo sapiens) (UniProt O15520); assay: compounds binding fibroblast growth factor 10 – biochemical, small-molecule microarray, 635 nm fluorescence, primary screen (AID 1102); settings: FGF10 binding, fluorescence 635 nm, higher = more signal
[6] = tested on: glycogen synthase kinase-3 (GSK3A per assay name; protocol says GSK3B); assay: compounds binding glycogen synthase kinase-3 – biochemical, small-molecule microarray, 635 nm fluorescence, GSK3A, primary screen (AID 1103); settings: fluorescence 635 nm, higher = more signal; further: the record names both GSK3A and GSK3B
[7] = biological target: Epidermal growth factor receptor (Homo sapiens) (UniProt P00533); assay: compounds binding epidermal growth factor receptor – biochemical, small-molecule microarray, 635 nm fluorescence, primary screen (AID 1104); settings: EGFR binding, higher = more signal;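 further: score merges 667 nm emission intensity with spot signal to noise over triplicate slides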
[8] = biological target: Follistatin-related protein 3 (Homo sapiens) (UniProt O95633); assay: compounds binding follistatin-related protein 3 – biochemical, small-molecule microarray, 635 nm fluorescence, primary screen (AID 1105); settings: FSTL3 binding, higher = more signal;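 further: score merges emission near 667 nm and signal to noise per printed spot across three slides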
[9] = biological target: Dickkopf-related protein 1 (Homo sapiens) (UniProt O94907); assay: small molecules binding DKK1 protein – biochemical, small-molecule microarray, 635 nm fluorescence scan, primary screen (AID 1106); settings: higher = more signal;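 further: score merges emission near 667 nm with signal to noise over three replicate slides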
[10] = tested on: Inhibin beta A chain (activin A); assay: small molecules binding activin A – biochemical, small-molecule microarray, 635 nm fluorescence scan, primary screen (AID 1107); settings: INHBA, higher = more signal;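 further: mouse activin A protein probed at 4.33 µg/mL on printed slides; score merges bound-protein fluorescence near 667 nm with spot signal-to-noise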

Follistatin-related protein 3 (Homo sapiens), sequence (O95633 whole entry, looked up): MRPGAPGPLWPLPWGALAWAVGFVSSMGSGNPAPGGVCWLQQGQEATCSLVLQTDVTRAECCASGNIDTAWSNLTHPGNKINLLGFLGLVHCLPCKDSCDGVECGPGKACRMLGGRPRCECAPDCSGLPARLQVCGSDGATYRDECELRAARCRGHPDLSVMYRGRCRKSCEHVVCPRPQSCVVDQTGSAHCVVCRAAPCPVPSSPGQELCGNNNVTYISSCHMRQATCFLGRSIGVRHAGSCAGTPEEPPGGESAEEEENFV
Epidermal growth factor receptor (Homo sapiens), sequence (P00533 whole entry, looked up): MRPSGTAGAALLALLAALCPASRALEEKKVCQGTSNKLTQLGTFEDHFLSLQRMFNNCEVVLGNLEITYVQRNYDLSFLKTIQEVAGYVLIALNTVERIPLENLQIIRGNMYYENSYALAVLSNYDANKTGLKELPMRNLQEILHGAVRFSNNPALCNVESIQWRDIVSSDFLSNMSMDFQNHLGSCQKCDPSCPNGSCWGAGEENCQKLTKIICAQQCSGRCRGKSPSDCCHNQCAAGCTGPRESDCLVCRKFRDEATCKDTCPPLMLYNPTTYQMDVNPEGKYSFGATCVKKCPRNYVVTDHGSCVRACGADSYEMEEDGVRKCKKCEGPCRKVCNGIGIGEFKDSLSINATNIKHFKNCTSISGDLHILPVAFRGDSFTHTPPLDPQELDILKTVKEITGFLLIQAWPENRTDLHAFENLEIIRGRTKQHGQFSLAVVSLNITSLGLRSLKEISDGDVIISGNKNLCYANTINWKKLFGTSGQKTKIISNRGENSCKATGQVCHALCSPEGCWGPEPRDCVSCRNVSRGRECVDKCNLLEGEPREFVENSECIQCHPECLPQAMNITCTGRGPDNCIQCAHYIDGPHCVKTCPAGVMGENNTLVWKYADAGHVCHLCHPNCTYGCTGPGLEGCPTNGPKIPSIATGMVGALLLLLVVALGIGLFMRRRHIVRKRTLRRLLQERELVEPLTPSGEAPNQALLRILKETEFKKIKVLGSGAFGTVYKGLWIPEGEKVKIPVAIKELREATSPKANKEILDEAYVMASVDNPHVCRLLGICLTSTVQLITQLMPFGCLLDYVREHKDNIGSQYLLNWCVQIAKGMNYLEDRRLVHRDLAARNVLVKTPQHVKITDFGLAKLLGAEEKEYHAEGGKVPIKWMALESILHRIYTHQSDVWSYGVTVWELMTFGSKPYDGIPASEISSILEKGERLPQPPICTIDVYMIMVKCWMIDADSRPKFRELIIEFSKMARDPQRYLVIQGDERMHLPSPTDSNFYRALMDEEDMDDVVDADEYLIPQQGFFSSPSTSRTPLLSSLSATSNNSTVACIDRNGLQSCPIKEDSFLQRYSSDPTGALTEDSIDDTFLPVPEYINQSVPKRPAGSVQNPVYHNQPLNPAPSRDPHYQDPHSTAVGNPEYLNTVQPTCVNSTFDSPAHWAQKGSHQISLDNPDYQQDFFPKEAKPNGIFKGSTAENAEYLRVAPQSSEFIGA
Fibroblast growth factor 10 (Homo sapiens), sequence (O15520 whole entry, looked up): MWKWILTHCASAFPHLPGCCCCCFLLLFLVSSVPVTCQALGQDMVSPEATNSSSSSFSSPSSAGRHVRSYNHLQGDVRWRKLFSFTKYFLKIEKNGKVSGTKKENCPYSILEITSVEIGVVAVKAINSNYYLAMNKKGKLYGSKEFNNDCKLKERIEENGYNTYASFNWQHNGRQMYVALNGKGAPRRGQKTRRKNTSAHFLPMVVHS
Dickkopf-related protein 1 (Homo sapiens), sequence (O94907 whole entry, looked up): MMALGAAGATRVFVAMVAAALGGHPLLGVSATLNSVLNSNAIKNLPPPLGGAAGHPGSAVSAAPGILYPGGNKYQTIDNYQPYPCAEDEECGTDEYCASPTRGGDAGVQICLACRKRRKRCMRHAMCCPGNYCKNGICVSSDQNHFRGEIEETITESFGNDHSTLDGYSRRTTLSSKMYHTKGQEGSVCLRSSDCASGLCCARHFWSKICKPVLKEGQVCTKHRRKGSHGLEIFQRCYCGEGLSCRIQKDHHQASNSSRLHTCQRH

| SMILES | composite z-score [1] | composite z-score [2] | composite z-score [3] | z-score [4] | composite z-score [5] | composite z-score [6] | composite z-score [7] | composite z-score [8] | composite z-score [9] | composite z-score [10] |
| --- | --- | --- | --- | --- | --- | --- | --- | --- | --- | --- |
| O=C(NCc1ccccc1)[C@@H]1c2ccccc2C(=O)N(C2Cc3ccccc3C2)[C@H]1c1ccc(CO)cc1 | 0.81 | 0.689 | 1.01 | -0.0178 (inactive) | 0.732 | 0.737 | -0.318 | 0.475 | 0.0698 | 0.344 |
| COC(=O)c1c2oc(c1C(=O)OC)C(=O)N[C@@H](C(C)C)Cn1cc(nn1)C1(CCCCC1)NC(=O)N[C@H](CO)CC2 | 1.68 | -0.324 | -0.288 | 0.343 (inactive) | 0.408 | 0.0356 | -0.375 | -0.0824 | 0.145 | -0.462 |
| CC1CC/C=C\[C@H]2OC34C=CCN(Cn5nnc6ccccc65)C(=O)[C@H]3N(CCCCCO)C(=O)[C@@H]4C2C(=O)O1 (stereo not given in full) | 0.285 | -0.415 | 0.598 | 0.271 (inactive) | -1.26 | -1.32 | -0.494 | -0.186 | -1.27 | -0.318 |
| CC[C@@H]1C=C(C(=O)O)[C@H](c2cccc3ccccc23)N1S(=O)(=O)c1ccc(C)cc1 | 0.819 | 0.0149 | 0.0792 | 0.756 (inactive) | 0.51 | 0.466 | 0.294 | 0.495 | 0.153 | 1.02 |
| O=C(O)[C@@]1(CCS(=O)(=O)c2ccccc2)N=C(c2ccc(OCCCO)cc2)O[C@H]1c1ccccc1 | 0.729 | 0.737 | 0.905 | -0.123 (inactive) | -0.678 | -0.123 | -0.264 | 0.215 | -1.05 | 0.658 |
| COc1cc2c(cc1O)C=[N+](Cc1cc3c(cc1Br)OCO3)CC2 | 1.73 | 0.0055 | 0.591 | -0.244 (inactive) | -0.445 | -1.06 | -0.486 | -1.04 | -1.05 | 0.655 |
| COCCCNC(=O)[C@@H]1c2ccccc2C(=O)N(Cc2ccccc2OC)[C@H]1c1ccc(CO)cc1 | 0.342 | -0.257 | 0.287 | -1.06 (inactive) | 0.621 | -0.177 | 0.238 | 0.403 | 0.56 | 0.344 |
| O=C1NC(=O)C2C1C=CC(C(O)C=Cc1ccc([N+](=O)[O-])cc1)N2Nc1ccc(Cl)cc1Cl (stereo not given) | 0.373 | 1.19 | 1.17 | -0.509 (inactive) | 0.641 | 0.364 | 0.41 | 1.02 | 0.0567 | 1.11 |
| CCOC(=O)C1=CC[C@H]2C(=O)N(c3ccccc3)C(=O)[C@@H]12 | 1.67 | 0.143 | 0.0364 | 0.406 (inactive) | 1.19 | 0.571 | 0.55 | 1.01 | 0.56 | 0.304 |
| COCCOC(=O)N1C(=O)[C@@]2(c3ccccc31)[C@H](C(=O)N1CCCCCCC1)[C@H]1C(=O)O[C@H](c3ccccc3)[C@H](c3ccccc3)N1[C@@H]2c1ccc(OCCO)cc1 | 2.08 | 3.12 | 1.76 | -0.69 (inactive) | 1.69 | 1.49 | 2.05 | 1.79 | 2.72 | 1.77 |
| COCCOC(=O)N1C(=O)[C@@]2(c3cc(C#CC4(O)CCCCCC4)ccc31)[C@H](c1ccccc1OCCO)N1[C@H](c3ccccc3)[C@H](c3ccccc3)OC(=O)[C@H]1[C@@H]2C(=O)N1CCc2cc(OC)c(OC)cc2C1 | 1.09 | 0.0591 | 0.179 | 0.202 (inactive) | 0.99 | 0.929 | 0.345 | 0.528 | 0.0815 | -0.0614 |
| OCC1C=C(/C=C/c2ccccc2)CN1Cc1ccccc1Br (stereo not given) | 1.1 | 0.296 | -0.241 | 0.103 (inactive) | 1.18 | 0.86 | 0.357 | 1.37 | 1.12 | 0.692 |
| CCOC(=O)C1=CC[C@@H](c2ccc(C(F)(F)F)cc2)N(S(=O)(=O)c2ccc(C)cc2)[C@H]1c1ccccc1 | 0.544 | 1 | 1.12 | -2.54 (inactive) | 0.485 | 1.31 | -0.0946 | 0.799 | -0.305 | -0.0699 |
| COc1ccc([Si](C)(C)[C@@H]2[C@@H](CC(=O)N3Cc4ccccc4C[C@H]3CO)O[C@]3(C(=O)N(Cc4cccc(N5CCC5=O)c4)c4ccccc43)[C@H]2C)cc1 | 1.22 | -0.0652 | 0.119 | -0.432 (inactive) | 0.48 | 0.611 | 0.73 | 0.692 | 0.641 | 0.886 |
| CC(=O)NCCCC[C@@H]1NC(=O)[C@H]2C[C@@H](C(=O)NCCCCCNC(=O)CS)[C@@H](c3ccc(O)cc3)N2C1=O | 0.273 | 0.143 | 0.762 | -0.372 (inactive) | 0.157 | -0.252 | -0.578 | -0.84 | -0.186 | -0.0107 |
| C=CC1c2cc(O)c(OC)cc2CCN1Cc1cccc(OC(F)(F)F)c1 (stereo not given) | -0.128 | -0.0819 | 0.516 | -0.918 (inactive) | -0.438 | -0.765 | -0.417 | 0.0396 | -0.0102 | 1.64 |
| CCCCN1CC=CC23O[C@@H]4C=CCCOC(=O)C4[C@H]2C(=O)N(CCCCCO)[C@@H]3C1=O (stereo not given in full) | 1.2 | -0.359 | 0.413 | -0.268 (inactive) | -1.1 | -0.649 | -0.95 | -1.15 | -0.787 | 0.26 |
| C=CC[C@]1(C(=O)N2CCOCC2)N=C(c2ccc(OCCCO)cc2)O[C@H]1c1ccccc1N=[N+]=[N-] | 0.945 | 0.779 | 1.17 | -1.23 (inactive) | 0.95 | 1.29 | 0.23 | 0.673 | -0.201 | 1.09 |
| COC(=O)C(CC#Cc1ccc2c(c1)[C@]1(C(=O)N2)[C@H](c2ccc(O)cc2)N2[C@H](c3ccccc3)[C@H](c3ccccc3)OC(=O)[C@H]2[C@@H]1C(=O)N1CCN(c2ncccn2)CC1)C(=O)OC | 1.69 | 0.534 | 0.508 | -0.84 (inactive) | 0.621 | 1.03 | 0.116 | 0.655 | 0.0879 | 0.126 |
| CCCCC(=C=CC[C@H](O)c1cccc(OCCO)c1)C[C@H](O)c1ccccn1 | 0.827 | -0.218 | -0.302 | -2.17 (inactive) | 0.453 | -0.364 | 0.0715 | 0.0048 | 0.296 | 0.434 |
| CC(=O)NCCCC[C@@H]1NC(=O)[C@H]2C[C@@H](C(=O)O)[C@@H](c3ccc(O)cc3)N2C1=O | 1.43 | 0.13 | 0.372 | -0.177 (inactive) | 1.32 | 1.34 | 1.02 | 1.44 | 1.28 | 1.47 |
| O=C1C2C=CC(C(O)c3ccc(-c4ccccc4)s3)N(Nc3ccccc3)C2C(=O)N1c1ccccc1 (stereo not given) | 1.5 | 0.753 | 0.953 | 1.1 (inactive) | 0.722 | 0.808 | -0.0664 | 1.03 | -0.632 | 0.845 |
| O=C1NC(=O)C2C1C=CC(C(O)c1ccc(-c3ccccc3)s1)N2Nc1ccc(Cl)cc1Cl (stereo not given) | 1.02 | -0.214 | 0.956 | 0.624 (inactive) | 0.227 | 0.508 | 0.112 | 0.992 | -0.729 | 0.959 |
